In all, about 110,000 compounds were measured (“z-score”: median about -0.1, highest 2% from about 2 on). This is one part of a sample in which the highest values are shown more often than they occur. Active and inactive are the calls of the source.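 How the source made its calls: active means z-score in the third read window above 3 or below -3; inactive means the rest.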
What follows are compounds tested against Metabotropic glutamate receptor 8 (Rattus norvegicus) (UniProt P70579) (assay: rat mGluR8 modulators via GIRK flux, primary screen, cell-based, thallium flux, HTS (AID 488969)). Conditions: HEK293 rat mGluR8, GIRK (G protein-gated inwardly rectifying potassium channel) thallium flux, FluoZin2; at 10 µM; stronger effect = higher value; submaximal glutamate (EC20) added with thallium.
Metabotropic glutamate receptor 8 (Rattus norvegicus), sequence (P70579 whole entry, looked up): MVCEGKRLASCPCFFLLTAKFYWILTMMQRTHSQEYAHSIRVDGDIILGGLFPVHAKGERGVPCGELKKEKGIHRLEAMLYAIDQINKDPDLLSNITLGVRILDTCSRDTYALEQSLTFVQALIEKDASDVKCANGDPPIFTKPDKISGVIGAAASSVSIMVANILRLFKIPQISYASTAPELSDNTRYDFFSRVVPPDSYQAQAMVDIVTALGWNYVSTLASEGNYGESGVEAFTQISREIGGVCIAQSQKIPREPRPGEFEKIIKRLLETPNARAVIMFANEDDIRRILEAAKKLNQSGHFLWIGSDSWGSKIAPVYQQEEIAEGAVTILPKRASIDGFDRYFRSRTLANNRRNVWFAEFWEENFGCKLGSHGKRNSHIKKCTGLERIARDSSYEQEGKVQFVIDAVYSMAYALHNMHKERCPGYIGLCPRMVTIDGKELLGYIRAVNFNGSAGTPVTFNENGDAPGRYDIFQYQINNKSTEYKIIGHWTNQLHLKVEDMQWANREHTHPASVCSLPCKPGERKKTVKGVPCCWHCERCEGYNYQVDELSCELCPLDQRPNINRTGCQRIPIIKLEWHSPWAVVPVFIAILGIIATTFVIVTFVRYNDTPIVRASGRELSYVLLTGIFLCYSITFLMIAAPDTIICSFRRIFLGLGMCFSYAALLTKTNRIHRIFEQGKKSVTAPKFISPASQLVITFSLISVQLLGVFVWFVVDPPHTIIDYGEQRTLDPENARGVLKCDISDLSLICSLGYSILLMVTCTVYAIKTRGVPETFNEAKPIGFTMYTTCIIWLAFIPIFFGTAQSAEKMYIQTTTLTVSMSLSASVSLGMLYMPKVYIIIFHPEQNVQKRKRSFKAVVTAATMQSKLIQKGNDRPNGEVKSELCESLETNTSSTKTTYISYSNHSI

| SMILES | z-score |
| --- | --- |
| Cc1cc2cc(CN(CCN3CCOCC3)C(=O)Nc3ccccc3F)c(=O)[nH]c2cc1C | -0.536 |
| CCNC(=S)SCCOc1ccc(C)cc1 | 0.376 |
| CC(=O)Cc1nsc(NC(=O)c2cc(-c3ccc(Cl)c(Cl)c3)oc2C)n1 | -0.22 |
| S=c1[nH]c2cc(Cl)ccc2s1 | 14.9 (active) |
| Cc1cc(OCC(=O)NCC(C)C)cc(C)c1Br | -0.137 |
| CCCc1ccc(OCC(O)CN2CCN(c3ccccc3)CC2)cc1 (configuration not stated) | -0.0136 |
| CC(=O)c1cccc(NC(=S)NC(=O)c2cccc(Cl)c2)c1 | 8.71 (active) |
| CCc1ccc(-n2cc(-c3ccc([N+](=O)[O-])cc3)[nH]c2=S)cc1 | 0.69 |
| COc1cc(C)c(S(=O)(=O)N2CCOCC2)cc1C | 0.136 |
| O=C(Nc1ccccc1N1CCN(c2ccc(F)cc2)CC1)C12CC3CC(CC(C3)C1)C2 | -1.97 |
| CC(=O)c1ccc(Oc2ccc(C(C)=O)cc2)cc1 | -0.0838 |
| CCC1(C)Cc2c(sc3c2c(=O)n(-c2ccccc2)c(=O)n3C)CO1 (configuration not stated) | -0.673 |
| COc1ccc(C(CC(=O)O)NC(=O)c2sc3ccccc3c2Cl)cc1 (configuration not stated) | -0.476 |
| Clc1ccccc1CN1CCC(Cc2ccccc2)CC1 | -0.0513 |
| Cc1cc(C)n(-c2nnc(C)n2NC(=O)c2cccc(Cl)c2)n1 | 0.0281 |
| CCCCN(CCCC)C(=S)NC(=O)C(C)(C)C | 5.35 (active) |
| Cc1cccc2cc(/C=N/NC(=O)c3ccccc3O)c(Cl)nc12 | 0.0387 |
| O=c1ccn(-c2cccc(C(F)(F)F)c2)nc1-c1ccn(-c2ccccc2)n1 | -0.401 |
| CC(=O)c1c(C)[nH]c(C(=O)Nc2ccc(Cl)c(S(=O)(=O)N3CCOCC3)c2)c1C | 1.6 |
| S=C(NCCc1ccccc1)N/N=C/c1c(Cl)cccc1Cl | 0.353 |
| COc1ccc(NC(=O)Nc2cc(C)ccc2OC)cc1 | 2.83 |
| O=C(Cc1csc(Nc2nc(=S)[nH]c3ccccc23)n1)NCc1ccc(Cl)cc1 | 7.05 (active) |
| Cc1cc(CC(C)C)n(-c2nc3ccccc3c(=O)n2OCC(N)=O)n1 | 3.83 (active) |

| SMILES | z-score |
| --- | --- |
| CN1CCC(OC(=O)COc2ccc(C(C)(C)C)cc2)CC1 | 0.712 |
| Cc1ccccc1NC(=S)NC(=O)CCc1ccccc1 | 2.94 |
| Cc1c(C(=O)NCc2cccnc2)oc2ccc(S(=O)(=O)N3CCC4(CC3)OCCO4)cc12 | 5.95 (active) |
| CCC(CC)c1nnc(NC(=O)c2cc(-c3ccccc3)nc3ccccc23)s1 | -0.847 |
| O=c1[nH]c2ccccc2c(=O)n1Cc1ccccc1 | 0.345 |
| S=C(Nc1ccccc1)c1nc2ccccc2s1 | 2.64 |
| CCOc1ccc2nc(/N=C/c3c(C)[nH]n(-c4ccccc4)c3=O)sc2c1 | 13.8 (active) |
| O=C(Cn1[nH]c(=O)c2ccccc2c1=O)NC1CCCCCC1 | 0.0122 |
| Cc1ccc(C(=O)NC(=S)Nc2ccc(NC(=O)c3cccc(Cl)c3)cc2)cc1 | -0.278 |
| Cc1cc(C(=O)CSc2nnc(-c3ccccc3)n2C)c(C)n1C | -0.546 |
| OC(CN1C2=NCCN2c2ccccc21)c1ccc(Br)cc1 (configuration not stated) | 0.254 |
| N#Cc1c2n(c(=S)n(-c3ccccn3)c1=O)CCCCC2 | -0.927 |
| CN1/C(=C/C(=O)c2ccc(Cl)cc2)Sc2cc3c(cc21)OCO3 | -1.93 |
| CCCCN1CCc2[nH]c(=S)[nH]c(=O)c2C1 | -0.178 |
| CCCC(=O)OCC(=O)Nc1ccc(N=Nc2ccccc2)cc1 | 0.427 |
| Cc1cccc(NC(=O)CN2C(=O)S/C(=C\c3cc(C)n(C)c3C)C2=O)c1 | 0.326 |
| CC1CCN(c2ccc(/C=N/n3nnnc3N)cc2[N+](=O)[O-])CC1 | 3.58 (active) |
| O=C(Nc1ccccc1)c1ccc(CSc2ccccn2)cc1 | -0.0973 |
| COc1cc(/C=N/NC(=O)C(=O)Nc2ccccn2)ccc1O | -0.198 |
| CCOC(=O)c1c(C)n(-c2ccc(C)cc2)c2c(CC(C)=O)c(Br)c(OC)c(O)c12 | -0.0818 |
| Cc1ccc(Cn2nnc3c(=O)[nH]c(C4CCN(C(=O)c5cccs5)CC4)nc32)cc1 | -0.73 |
| CCN(C(=O)CN1CCN(c2ccccc2OC)CC1)c1c(N)n(Cc2ccccc2)c(=O)[nH]c1=O | 0.391 |
| O=C(Nc1ccccc1)c1ccc(N2CCN(c3ccccc3)CC2)c(S(=O)(=O)N2CCOCC2)c1 | -0.142 |

| SMILES | z-score |
| --- | --- |
| CC(=O)c1ccc(NC(=O)CCn2c(=O)oc3ccccc32)cc1 | -0.318 |
| CCCCC(=O)Nc1ccc(C(=O)NNC(=O)CCCOc2ccc(Cl)cc2Cl)cc1 | -0.184 |
| O=C(N/N=C/C=C/c1ccccc1)c1ccccc1Br | -0.846 |
| COc1ccc(C(=O)Cn2nnc(-c3ccccc3F)n2)cc1 | -0.251 |
| O=C(CSCc1ccc(Br)cc1)N=Nc1c(O)[nH]c2ccccc12 | 2.84 |
| O=C(Cn1cncc1-c1ccc([N+](=O)[O-])cc1)Nc1cccc2ccccc12 | -0.199 |
| CCOc1cccc(CNCCO)c1OCc1ccc(Cl)cc1Cl | 0.93 |
| CC(C)(C)CC(C)(C)NC1=CC(=O)OC12CCCCC2 | -0.189 |
| Cc1cccc(NC(=S)N/N=C/c2c[nH]c3ccccc23)c1 | -0.0914 |
| O=C(NC(=S)Nc1ccccn1)c1ccco1 | 1.2 |
| O=C(NC(=S)Nc1cccc(Cl)c1N1CCCCC1)c1ccc2c(c1)OCCO2 | 0.413 |
| CC(C)CC(=O)NC(=S)NCCc1ccccc1 | 0.38 |
| Cc1ccc(C(=O)c2ccccc2C(=O)O)c(O)c1 | 0.0184 |
| S=C(Nc1cccc(Cl)c1Cl)Nn1cnnc1 | -0.236 |
| CCc1ccccc1N(CC(=O)O)S(C)(=O)=O | 0.424 |
| c1ccc(OCCCN2CCCC2)cc1 | 0.00842 |
| CC(C)CC(NC(=O)c1ccc(Cl)cc1)C(=O)O (configuration not stated) | -0.0425 |
| Cc1ccc(C(=O)OCC(=O)NCc2ccco2)cc1 | -0.195 |
| CCN(CC)C(=O)n1nc(C)c(CN2C(=O)c3ccccc3C2=O)c1C | -0.151 |
| Cc1nn(C(=O)c2ccccc2)c2c1C(=O)CC(C)(C)C2 | 2.47 |
| CCN1CNC(=S)N(c2ccccc2OC)C1 | -0.242 |
| CN(C1CCCCC1)S(=O)(=O)c1ccc(NC(=O)C2CCCCC2)cc1 | -0.089 |
| O=C(c1ccc(CNc2c(NC3CCCCC3)c(=O)c2=O)cc1)N1CCc2ccccc21 | -0.164 |

| SMILES | z-score |
| --- | --- |
| CCOc1ccc(CNC(=O)CCn2c(=O)oc3ccccc32)cc1OC | 0.903 |
| COc1cc(C)nc(N(C)S(=O)(=O)c2ccccc2Cl)n1 | -0.0755 |
| Cc1ccc(NC(=O)Cn2cccc2)cc1Cl | 2.51 |
| COC(=O)C1=C(C)NC(C)=C(C(=O)OC)C1c1ccc(OC(=O)c2ccco2)cc1 | -0.519 |
| O=C(Nc1cnc2ccccn2c1=O)c1ccc(Cl)cc1 | -0.161 |
| CCCC(=O)Nc1ccc(C(=O)Nc2nc(CC(=O)OCC)cs2)cc1 | -0.437 |
| CCc1ccc(NC(=O)CCn2c(=O)oc3ccccc32)cc1 | 0.0251 |
| CCn1c(SCC(=O)Nc2cccc(C(C)=O)c2)nnc1C(C)C | 2.28 |
| CCCOc1ccc(C(=O)NNC(=S)NC(=O)CC)cc1 | 3.01 (active) |
| COc1ccc(S(=O)(=O)Nc2cc(Sc3ncn[nH]3)c(O)c3ccccc23)cc1 | 0.366 |
| CCOc1ccc(-c2noc(COC)n2)cc1OC | -0.328 |
| CCOC(=O)c1c(NC(=O)c2ccc(C)cc2)sc2c1CC(C)(C)OC2 | -0.222 |
| CC(C)C(=O)NC(=S)Nc1nnn(C)n1 | 0.169 |
| CCn1cc(Br)c(C(=O)Nc2cccc(Cl)c2)n1 | -0.412 |
| CC1SC(c2ccccc2Cl)NC1=O (configuration not stated) | -0.0543 |
| O=C(OCC#CCSc1nnc(-c2ccncc2)o1)c1sc2ccccc2c1Cl | 2.87 |
| COc1ccc(OC)c(Nc2ccc(Nc3cc(OC)ccc3OC)nn2)c1 | -0.125 |
| CCCOc1ccc(C(=O)NC(=S)Nc2nc(C)c(C(=O)N(C)C)s2)cc1 | 0.54 |
| C/C(=N/NC(=O)c1ccc2c(c1)OCO2)c1ccc(NC(=O)C(F)(F)F)cc1 | -0.151 |
| O=c1c(-c2ccccc2)nc(-c2ccccc2)cn1O | 2.86 |
| COCCCn1ccc(O)c(Cc2ccc(F)cc2)c1=O | -0.0433 |
| CCOC(=O)C1CCN(S(=O)(=O)c2ccc(OCC(=O)OC)cc2)CC1 | 0.845 |
| O=C(CC12CC3CC(CC(C3)C1)C2)N1CCCC1 | -0.327 |

| SMILES | z-score |
| --- | --- |
| N#CCSc1nnc2ccc3ccccc3n12 | -0.272 |
| CC(=O)N1CCN=C1SCc1ccc(F)cc1 | 0.0688 |
| CC(c1ccco1)N(C(=O)c1ccccc1NS(=O)(=O)c1ccc(Cl)c([N+](=O)[O-])c1)c1ccccn1 (configuration not stated) | 0.843 |
| O=C(COc1ccccc1)Nc1nc(-c2cccs2)cs1 | 2.15 |
| Cc1nc2c(-c3ccc(F)cc3)c(C)nn2c(C)c1CCC(=O)N1CCN(c2ccccc2)CC1 | -0.81 |
| COc1ccc(C2c3c(ncn(CCN4CCOCC4)c3=N)Oc3ccc4ccccc4c32)cc1OC (configuration not stated) | 0.922 |
| OC(CN=c1sc2ccccc2n1CC(O)COc1ccccc1)COc1ccccc1 (configuration not stated) | 0.0732 |
| CSc1nnc2n(Cc3ccccc3)c(=O)c3c4c(sc3n12)COC(C(C)C)C4 (configuration not stated) | -0.311 |
| Cc1sc2nc(SCC(=O)NCc3ccco3)n(C)c(=O)c2c1C | -0.982 |
| O=S(=O)(c1ccc(F)cc1)N1CCN(c2ncnc3c2cnn3-c2ccccc2)CC1 | 2.11 |
| Cc1cccc(-c2nnc(SCC(=O)N3c4ccccc4CCc4ccccc43)n2C)c1 | -0.366 |
| Cc1nn(-c2ccccc2)c(N2CCCC2)c1/C=N/NC(=S)Nc1ccccc1F | 2.42 |
| CCOC(=O)c1c(NC(=O)C2CCCN(S(=O)(=O)c3ccccc3)C2)sc2c1CCCC2 (configuration not stated) | 0.269 |
| Cc1cccc(NC(=S)/N=C(\N)Nc2nc(C)c3ccc(C)cc3n2)c1 | -0.215 |
| O=C(O)CSCC(=O)Nc1ccccc1 | 0.00603 |
| O=C(NC1CCCCC1)c1sc(N2CCOCC2)nc1-c1ccccc1 | 0.0133 |
| S=c1[nH]nc(-c2ccncc2)n1Cc1ccccc1 | 1.42 |
| FC(F)(F)c1cccc(NC(=S)NC2CCCC2)c1 | 1.26 |
| CCOC(=O)c1ccc(COC(=O)c2nonc2N)cc1 | -0.0847 |
| CCOC(=O)C1CCCN(C(=O)c2cc(-c3ccccc3)on2)C1 (configuration not stated) | 3.22 (active) |
